In the supplement of paper PMC13172266:
Structures can show the parent of a compound that is named as a salt.

Experiments:
Assay in all cases: cell proliferation relative to vehicle (% of vehicle); higher = less growth inhibition
Conditions in all cases: 72 h
[1] = test system: U2932 TK216-resistant clone 2
How it was run: (§1)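 Each of 348 targeted inhibitors was tested at 500 nM or 50 nM for 72 h on U2932 cells, both parental and two clones resistant to an ETS-targeting agent. Readout was by MTT with absorbance read on a Cytation 3. Proliferation appears as percent of proliferating cells relative to vehicle (DMSO).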

[2] = test system: U2932 TK216-resistant clone 3
How it was run: as §1

U2932 parental = test system: U2932 parental
How it was run: as §1

Q: What does the source list for `Cn1c(CCCC(=O)O)nc2cc(N(CCCl)CCCl)ccc21` [Bendamustine HCl]?
A: cell proliferation ([1]; 50 nM): 111; cell proliferation ([1]; 500 nM): 108; cell proliferation ([2]; 50 nM): 102; cell proliferation ([2]; 500 nM): 102; cell proliferation (U2932 parental; 50 nM): 99.3; cell proliferation (U2932 parental; 500 nM): 90.2

Q: Which results are given for `CC1=C(O)C(=O)C=C2C1=CC=C1[C@@]2(C)CC[C@@]2(C)[C@@H]3C[C@](C)(C(=O)O)CC[C@]3(C)CC[C@]12C` [Celastrol]?
A: cell proliferation ([1]; 50 nM): 77.9; cell proliferation ([1]; 500 nM): 18.8; cell proliferation ([2]; 50 nM): 85; cell proliferation ([2]; 500 nM): 27.8; cell proliferation (U2932 parental; 50 nM): 80.6; cell proliferation (U2932 parental; 500 nM): 24.1

Q: How did the cell proliferation ([1]; 50 nM) turn out when `N[C@@H]1C[C@H]1c1ccccc1` [Tranylcypromine (2-PCPA) HCl] was run?
A: 108

Q: And the cell proliferation ([1]; 500 nM)?
A: 107

Q: And the cell proliferation ([2]; 50 nM)?
A: 111

Q: And the cell proliferation ([2]; 500 nM)?
A: 102

Q: What about the cell proliferation (U2932 parental; 50 nM) of the same compound?
A: 101

Q: And the cell proliferation (U2932 parental; 500 nM)?
A: 100

Q: What does the source list for `O=S(=O)(CC1CS1)c1ccc(Oc2ccccc2)cc1` (centres undefined)?
A: cell proliferation ([1]; 50 nM): 102; cell proliferation ([1]; 500 nM): 97.6; cell proliferation ([2]; 50 nM): 98.2; cell proliferation ([2]; 500 nM): 104; cell proliferation (U2932 parental; 50 nM): 95.5; cell proliferation (U2932 parental; 500 nM): 99.7

Q: `O=C(O)CCCc1ccc(N(CCCl)CCCl)cc1` [Chloroambucil] was tested. Which cell proliferation ([1]; 50 nM) did it give?
A: 101

Q: What about the cell proliferation ([1]; 500 nM) of the same compound?
A: 99.4

Q: What about the cell proliferation ([2]; 50 nM) of the same compound?
A: 98.4

Q: And the cell proliferation ([2]; 500 nM)?
A: 101

Q: What about the cell proliferation (U2932 parental; 50 nM) of the same compound?
A: 99.7

Q: What about the cell proliferation (U2932 parental; 500 nM) of the same compound?
A: 98.7

Q: How did the cell proliferation ([1]; 50 nM) turn out when `CC(O)(CS(=O)(=O)c1ccc(F)cc1)C(=O)Nc1ccc(C#N)c(C(F)(F)F)c1` (centres undefined) [Bicalutamide] was run?
A: 109

Q: And the cell proliferation ([1]; 500 nM)?
A: 104

Q: What about the cell proliferation ([2]; 50 nM) of the same compound?
A: 103

Q: What about the cell proliferation ([2]; 500 nM) of the same compound?
A: 97.8

Q: What about the cell proliferation (U2932 parental; 50 nM) of the same compound?
A: 102

Q: And the cell proliferation (U2932 parental; 500 nM)?
A: 96.5

Q: Which results are given for `CC(=O)OC(C)(C)/C=C/C(=O)[C@](C)(O)[C@H]1[C@H](O)C[C@@]2(C)[C@@H]3CC=C4[C@H](C[C@H](O)C(=O)C4(C)C)[C@]3(C)C(=O)C[C@]12C` [Cucurbitacin B]?
A: cell proliferation ([1]; 50 nM): -2.74; cell proliferation ([1]; 500 nM): -3.79; cell proliferation ([2]; 50 nM): 0.167; cell proliferation ([2]; 500 nM): -2.48; cell proliferation (U2932 parental; 50 nM): -0.672; cell proliferation (U2932 parental; 500 nM): -0.512

Q: How did the cell proliferation ([1]; 50 nM) turn out when `Cn1cc(C2=C(c3cn(C4CCN(Cc5ccccn5)CC4)c4ccccc34)C(=O)NC2=O)c2ccccc21` was run?
A: 110

Q: And the cell proliferation ([1]; 500 nM)?
A: 103

Q: What about the cell proliferation ([2]; 50 nM) of the same compound?
A: 99.8

Q: And the cell proliferation ([2]; 500 nM)?
A: 97.1

Q: What about the cell proliferation (U2932 parental; 50 nM) of the same compound?
A: 103

Q: And the cell proliferation (U2932 parental; 500 nM)?
A: 107

Q: With `COc1ccc(C[C@H]2NC[C@H](O)[C@H]2OC(C)=O)cc1` [Anisomycin] as the compound, how does the cell proliferation ([1]; 50 nM) read?
A: 55.2

Q: And the cell proliferation ([1]; 500 nM)?
A: 25.4

Q: What about the cell proliferation ([2]; 50 nM) of the same compound?
A: 69

Q: What about the cell proliferation ([2]; 500 nM) of the same compound?
A: 29.3

Q: What about the cell proliferation (U2932 parental; 50 nM) of the same compound?
A: 66.9

Q: What about the cell proliferation (U2932 parental; 500 nM) of the same compound?
A: 20.5

Q: Which results are given for `COc1cc2c(cc1OC)C1CC(=O)C(CC(C)C)CN1CC2` (centres undefined) [Tetrabenazine (Xenazine)]?
A: cell proliferation ([1]; 50 nM): 101; cell proliferation ([1]; 500 nM): 96.2; cell proliferation ([2]; 50 nM): 106; cell proliferation ([2]; 500 nM): 107; cell proliferation (U2932 parental; 50 nM): 103; cell proliferation (U2932 parental; 500 nM): 93.2

Q: For `O=C(O)C(=O)c1cn(Cc2ccccc2)c2ccc(-c3ccc(OC(F)(F)F)cc3)cc12` [Tiplaxtinin (PAI-039)], which cell proliferation ([1]; 50 nM) is on record?
A: 99.5

Q: What about the cell proliferation ([1]; 500 nM) of the same compound?
A: 93.1

Q: What about the cell proliferation ([2]; 50 nM) of the same compound?
A: 100

Q: And the cell proliferation ([2]; 500 nM)?
A: 98.5

Q: And the cell proliferation (U2932 parental; 50 nM)?
A: 102

Q: And the cell proliferation (U2932 parental; 500 nM)?
A: 99.3

Q: For `O=P1(NCCCl)OCCCN1CCCl` (centres undefined) [Ifosfamide], which cell proliferation ([1]; 50 nM) is on record?
A: 108

Q: What about the cell proliferation ([1]; 500 nM) of the same compound?
A: 107

Q: And the cell proliferation ([2]; 50 nM)?
A: 102

Q: What about the cell proliferation ([2]; 500 nM) of the same compound?
A: 103

Q: And the cell proliferation (U2932 parental; 50 nM)?
A: 103

Q: And the cell proliferation (U2932 parental; 500 nM)?
A: 93.4

Q: Which cell proliferation ([1]; 50 nM) does the source give for `C/C(=C\c1csc(C)n1)[C@@H]1C[C@@H]2O[C@@H]2CCC[C@H](C)[C@H](O)[C@@H](C)C(=O)C(C)(C)[C@@H](O)CC(=O)O1` [Epothilone A] here?
A: 12.4

Q: And the cell proliferation ([1]; 500 nM)?
A: 10

Q: What about the cell proliferation ([2]; 50 nM) of the same compound?
A: 7.03

Q: And the cell proliferation ([2]; 500 nM)?
A: 9.75

Q: And the cell proliferation (U2932 parental; 50 nM)?
A: 9.49

Q: And the cell proliferation (U2932 parental; 500 nM)?
A: 10.1

Q: What does the source list for `Cc1sc2c(c1C)C(c1ccc(Cl)cc1)=N[C@@H](CC(=O)OC(C)(C)C)c1nnc(C)n1-2`?
A: cell proliferation ([1]; 50 nM): 91; cell proliferation ([1]; 500 nM): 58.9; cell proliferation ([2]; 50 nM): 77.2; cell proliferation ([2]; 500 nM): 57.4; cell proliferation (U2932 parental; 50 nM): 92.1; cell proliferation (U2932 parental; 500 nM): 55.1
